Sampled rows, rich in hits. Any-hit rate of the full collection: about 18%.
LDHA inh: LDHA (human) enzyme inhibition | P00338 | purified LDHA, NADH/diaphorase-resazurin fluorescence; stronger effect = lower value | activity change, % (values are at about 110 or 230 µM) | 0.15% of 480,000 active | AID 1347041; in the data active = activity change below about -30%; inconclusive = mostly about -25% to -30%;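 note: plate controls were DMSO wells for no effect and wells without enzyme for full effect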
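LDH5 2 nM; NADH 0.06 mM, pyruvate 0.2 mM; 200 mM Tris pH 7.4, EDTA, Tween-20; 5 min RT. Detection: diaphorase 0.133 mg/mL + resazurin 37 µM, fluorescence ex540/em590 at 0 and 20 min; normalized to enzyme-free and DMSO wells.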
DT40 TDP1 no CPT: qHTS for Inhibitors of human tyrosyl-DNA phosphodiesterase 1 (TDP1): qHTS in cells in absence of CPT; DT40 Tdp1-/- hTDP1 cells, no CPT, ATP luminescence, 48 h; Potency, µM (series often up to 46.2 µM), for inactives: at the highest dose activity change, negative = growth inhibition, hits mostly inhibitors; 15% of 420,000 active; note: potency is the fitted concentration of half-maximal effect; nearly all actives have a fitted effect of over 55% in size
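Compound effects on proliferation are scored in DT40 Tdp1-/-;hTDP1 cells in the absence of CPT. ATP levels (CellTiter-Glo luminescence) are recorded after a ≥48 hr, 37 °C incubation.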
Gal4-VP16 FLuc: inhibits Gal4-VP16 luciferase reporter, ROR gamma counter-screen | 3.5% of 310,000 active | Potency, µM (doses to about 53.6 µM), inactives show at the top dose activity, negative = inhibition, most hits filed as inhibitors | Drosophila S2 Gal4-VP16 UAS-luciferase, luminescence, 20 h | AID 2546;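 note: Gal4-VP16 expression switched on by copper sulfate through the metallothionein promoter; potency is the fitted concentration of half-maximal effect; nearly all actives have a fitted effect of over 50% in size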
DT40 TDP1 CPT: growth inhibition of DT40 Tdp1-/-;hTDP1 cells with camptothecin (screen for TDP1 inhibitors); chicken DT40 Tdp1-/-;hTDP1 cells + 20 nM CPT, ATP luminescence, 48 h; Potency, µM (doses to about 46.2 µM), without a hit: at the highest dose activity change, negative = growth inhibition, actives largely listed as inhibitors; 12% of 420,000 active; AID 686979; note: potency is the fitted concentration of half-maximal effect; nearly all actives have a fitted effect of over 55% in size
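Cell growth measured by CellTiter-Glo luminescence after a minimum 48 h, 37 C compound exposure with 20 nM CPT in Tdp1-knockout DT40 cells stably expressing hTDP1, seeded 400/well; qHTS titration format.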
IL-1B inflam inh: inhibitors of inflammasome signaling (IL-1 beta secretion) | THP-1 LPS/ATP IL-1B secretion, AlphaLISA, 16 h; stronger effect = lower value | activity change, % at 57.5 µM | 4.7% of 360,000 active | AID 743279; in the data active = activity change below about -50%; inconclusive = mostly about -30% to -49%
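Secreted IL-1B measured by AlphaLISA bead assay after 16 h compound exposure of THP-1 cells; compounds (final up to 57.5 uM) added 1 h before LPS (250 ng/mL) and ATP (1.25 mM) stimulation; lower signal means less secretion.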
RORg inh: inhibitors of mouse ROR gamma transcriptional activity | Drosophila S2 Gal4-RORgamma UAS-luciferase reporter, 20 h | 5.4% of 310,000 active | AID 2551 | Potency, µM (titrated, usually from 53.6 µM), without a hit: at the highest dose activity change, negative = inhibition, hits mostly inhibitors; note: potency is the fitted concentration of half-maximal effect; nearly all actives have a fitted effect of over 60% in size
Target sequence (P51450 whole entry, looked up, the tested form may be a part): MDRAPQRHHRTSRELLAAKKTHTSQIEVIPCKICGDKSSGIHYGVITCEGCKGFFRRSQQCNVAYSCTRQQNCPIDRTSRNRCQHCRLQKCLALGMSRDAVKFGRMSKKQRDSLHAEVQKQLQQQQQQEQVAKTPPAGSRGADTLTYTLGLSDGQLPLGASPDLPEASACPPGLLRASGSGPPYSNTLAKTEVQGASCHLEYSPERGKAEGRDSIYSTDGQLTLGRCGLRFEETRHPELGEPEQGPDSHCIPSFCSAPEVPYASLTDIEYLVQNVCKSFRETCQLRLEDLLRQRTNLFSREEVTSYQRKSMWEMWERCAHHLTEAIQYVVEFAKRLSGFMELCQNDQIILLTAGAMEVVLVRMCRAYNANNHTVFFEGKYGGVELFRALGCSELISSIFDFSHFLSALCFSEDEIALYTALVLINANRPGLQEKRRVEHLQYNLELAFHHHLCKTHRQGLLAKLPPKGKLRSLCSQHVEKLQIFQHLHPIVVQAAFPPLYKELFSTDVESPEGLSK
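Schneider cells (Drosophila), stable Gal4 DBD–ROR gamma + UAS-luc; 1 hr cmpd preincubation; Cu2+ induction 700 uM final; 20 hr ambient; luminescence.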
* = called active by the depositor; ? = inconclusive; . = no result given; [ ] = remark or other dose. Unless noted, calls come from the whole dose curve; as a rule, active = well fitted curve in the direction sought with a large enough effect; inconclusive = small, poorly fitted or top-dose-only effect, or another doubt; inactive = no such curve, though single readings can be large; an effect the other way counts as inactive or inconclusive. Unless noted, % is set by controls: 0 for no effect and ±100 for the full control effect.

SMILES | LDHA inh | DT40 TDP1 no CPT | Gal4-VP16 FLuc | DT40 TDP1 CPT | IL-1B inflam inh | RORg inh
CCCOC(=O)c1c(-c2ccc(OCC)cc2)csc1NC(=O)c1ccoc1C | 2.9 | . | . | . | . | .
Cc1c(C(=O)NCc2ccc(Cl)c(Cl)c2)sc(=O)n1Cc1ccc(S(C)(=O)=O)cc1 | -5.3 | 18.4µM* | . | ? | ? | .
Cc1nc(SCC(=O)N2CCC(Cc3ccccc3)CC2)[nH]c(=O)c1C | 2.5 | 23.1µM* | . | 16.4µM* | 9.5 | .
c1cc(-c2cnc3cccnn23)c2cccnc2c1 | 1.0 | ? | . | 9.2µM* | -24.9 | .
CN1C(=O)C(O)(CC(=O)c2ccncc2)c2ccccc21 (stereo unspecified) | 2.1 | ? | 13.2% | ? | -52.8* | -68.3%
CC(=O)c1ccc(OCC(O)Cn2nnc3ccccc32)cc1 (stereo unspecified) | -2.7 | -20.6% | 0.6% | ? | -0.3 | -6.0%[10 µM]
Cc1ccccc1OCC(=O)N/N=C/c1ccc(Sc2nc3ccccc3s2)o1 | 2.0 | 16.4µM* | -4.8% | ? | -23.6 | -6.0%
COc1ccc(S(=O)(=O)N2CCCCC2)cc1NC(=O)CN(Cc1ccco1)Cc1ccco1 | -13.5 | ? | . | ? | -50.5* | .
COC(=O)C1=C(C)NC(=O)CC1C(=O)Nc1cc(Cl)ccc1C (stereo unspecified) | -21.6 | . | . | . | . | .
O=C(NC1CCCC(C(F)(F)F)C1)c1cnc2ccccn2c1=O (stereo unspecified) | 9.5 | . | . | . | . | .
O=C(CSc1n[nH]c(-c2ccccc2)n1)NCCCc1ccccc1 | 3.3 | 20.6µM* | . | ? | . | .
CC(C)(C)SCC(=O)NN=C(c1ccccc1)c1ccccc1 | 0.7 | . | . | . | . | .
Nc1c(C(=O)O)ccc2c1C(=O)c1ccccc1C2=O | 19.4 | ? | -6.6% | -7.6% | 19.9 | -12.6%
CCCCC1CCC(C(=O)Nc2c(C(C)C)cccc2C(C)C)CC1 (stereo unspecified) | -9.7 | . | . | . | . | .
CCONC(=O)C(C)Oc1cccc(C)c1C (stereo unspecified) | -11.5 | . | . | . | . | .
CCCCN1C(=O)CN(C2CCCCCC2)C(=O)C1c1ccc(OCCC)c(OC)c1 (stereo unspecified) | -3.3 | ? | . | 11.6µM* | . | .
COc1cc2c(cc1NC(=O)c1cccnc1)oc1ccccc12 | -3.8 | ? | 0.0% | ? | -13.7 | 21.2%
COc1cc(OC)cc(C(=O)Nc2ccc(Sc3c(C)c(C)nc4ncnn34)cc2)c1 | -5.9 | . | . | . | . | .
CC(=O)Nc1cccc(-c2ccnc3c2CC(C)(C(=O)Nc2cccnc2)O3)c1 (stereo unspecified) | -3.2 | -29.3% | . | -28.4% | 27.9 | .
FC(F)(F)c1cnc(NNC(=S)Nc2ccccc2Cl)c(Cl)c1 | -1.1 | 18.4µM* | 10µM* | ? | -51.8* | ?
CCOc1ccc(NC(=S)N(CCCN2CCCC2)Cc2cccn2Cc2ccc(Cl)cc2)cc1 | -4.5 | ? | -2.5% | 14.6µM* | -22.8 | 12.6µM*
CN(Cc1ccccc1)CC(O)COc1ccc(CNCc2ccc(Cl)s2)cc1 (stereo unspecified) | 0.2 | 16.4µM* | -10.3% | ? | -80.1* | 3.7%
COc1ccc(/C=N/NC(=O)c2ccc(NC(C)=O)cc2)cc1COc1ccc(F)cc1F | -14.1 | -13.7% | 10µM* | ? | 0.0 | 11.2µM*
COc1ccc(/C=C2/C(=O)ON=C2c2ccccc2)cc1OC | -60.1* | 14.6µM* | ? | ? | -101.7* | 1.5%
COc1cccc(-c2cnc3c(NC=O)cc(-c4ccc(O)c(OC)c4)cn23)c1 | 4.1 | 2.31µM* | . | -88.6% | 40.0 | .
SMILES | LDHA inh | DT40 TDP1 no CPT | Gal4-VP16 FLuc | DT40 TDP1 CPT | IL-1B inflam inh | RORg inh
COc1cccc(C(=O)N2N=C(c3cccc(OC)c3)CC2(O)C(F)(F)F)c1 (stereo unspecified) | 0.1 | ? | -18.2% | ? | -2.5 | 11.2µM*
O=S(=O)(NCCc1cn2ccccc2n1)c1ccc(Cl)cc1C(F)(F)F | 1.4 | . | . | . | . | .
O=C(CN(CCO)c1ccccc1)Nc1cccc(S(=O)(=O)N2CCCC2)c1 | -1.9 | ? | ? | 18.4µM* | -3.8 | 23.9%
COc1cccc(C2=NN(C(=O)c3cccs3)C(O)(C(F)(F)F)C2)c1 (stereo unspecified) | -3.8 | 18.4µM* | 3.4%[10 µM] | ? | -71.8* | 27.3%
c1coc(-c2ccn[nH]2)c1 | 44.2 | . | . | . | . | .
O=C(Nc1ccccc1)C1CCN(C(=O)c2nn(-c3ccccc3)c(=O)c3ccccc23)CC1 | -0.1 | . | . | . | . | .
COc1ccccc1-c1nnc(C2CCN(C(=O)c3ccc(C)cc3)CC2)o1 | -0.9 | ? | . | -26.8% | . | .
Cc1nn(-c2ccccc2)c(Cl)c1C(=O)N(C)CC(=O)Nc1cccc(F)c1 | -0.4 | ? | . | ? | -16.5 | .
Cc1cccc(N2CCN(CCNC(=O)Nc3ccc(Cl)cc3)CC2)c1C | -0.8 | 13µM* | . | 13µM* | . | .
O=C(N/N=C/c1ccccc1O)c1cccc2ccccc12 | -11.7 | 4.11µM* | 0.891µM* | 5.8µM* | 97.7 | 1µM*
CCN(CC)S(=O)(=O)c1cccc(-c2nnc(SC(C)C#N)n2Cc2ccccc2)c1 (stereo unspecified) | -4.5 | 18.4µM* | -10.7% | 14.6µM* | -18.9 | ?
Cc1cccc(C)c1Nc1c(-c2ccsc2)nc2ccc(Cl)cn12 | 6.0 | 7.31µM* | . | ? | . | .
CSCCC(NC(=O)Cc1ccc2c(c1)CCCC2)c1nc2ccccc2[nH]1 (stereo unspecified) | -0.8 | . | . | . | . | .
Cc1cc(N)n2ncc(-c3ccc(Cl)cc3)c2n1 | 2.0 | ? | 20.0% | 18.4µM* | -13.7 | 28.5%

Source: PubChem (National Center for Advancing Translational Sciences (NCATS))
